# Assay results reported in PubChem BioAssay (NCATS).
# Several values for one entry are separate records, joined by “and”; a condition that tells them apart may be missing. Equal values may be shown once. Unmarked numbers belong to inactive results. Records with an inconclusive call do not appear. Entries that show only a call come without a potency. Activity calls are given as the source filed them. Unless noted, calls come from the whole dose curve; as a rule, active = well fitted curve in the direction sought with a large enough effect; inconclusive = small, poorly fitted or top-dose-only effect, or another doubt; inactive = no such curve, though single readings can be large; an effect the other way counts as inactive or inconclusive.
# Assays:
# [1] = molecular target: Glucocorticoid receptor (Homo sapiens) (UniProt P04150); test: GR-GFP Redistribution (AID 450;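 active = compounds whose dose series gives a full or clear partial fitted curve of increased nuclear translocation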; note: potency is the fitted concentration of half-maximal effect); settings: U2OS GR-GFP nuclear translocation, laser cytometry, 2 h
# Glucocorticoid receptor (Homo sapiens), sequence (P04150 whole entry, looked up, the tested form may be a part): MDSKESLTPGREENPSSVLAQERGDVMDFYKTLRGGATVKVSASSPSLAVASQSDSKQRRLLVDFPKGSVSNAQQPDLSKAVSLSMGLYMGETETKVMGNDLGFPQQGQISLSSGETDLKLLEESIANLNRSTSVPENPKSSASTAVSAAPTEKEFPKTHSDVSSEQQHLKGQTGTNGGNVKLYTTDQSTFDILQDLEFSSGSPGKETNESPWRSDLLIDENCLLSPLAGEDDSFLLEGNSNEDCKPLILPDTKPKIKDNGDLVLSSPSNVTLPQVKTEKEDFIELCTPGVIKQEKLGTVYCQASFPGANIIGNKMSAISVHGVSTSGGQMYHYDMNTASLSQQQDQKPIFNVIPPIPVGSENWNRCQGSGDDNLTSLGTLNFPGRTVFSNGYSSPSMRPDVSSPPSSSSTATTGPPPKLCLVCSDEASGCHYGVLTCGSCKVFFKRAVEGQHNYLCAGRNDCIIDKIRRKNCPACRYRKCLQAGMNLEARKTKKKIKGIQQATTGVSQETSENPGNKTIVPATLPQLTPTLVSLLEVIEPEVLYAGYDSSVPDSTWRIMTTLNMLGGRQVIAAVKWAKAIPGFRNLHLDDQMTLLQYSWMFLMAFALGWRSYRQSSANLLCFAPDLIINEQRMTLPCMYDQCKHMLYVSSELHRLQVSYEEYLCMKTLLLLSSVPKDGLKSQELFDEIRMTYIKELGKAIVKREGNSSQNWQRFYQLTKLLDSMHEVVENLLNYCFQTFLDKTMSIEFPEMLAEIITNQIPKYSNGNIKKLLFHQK
# [2] = molecular target: Glucocorticoid receptor (Homo sapiens) (UniProt P04150); test: GR-EFC Redistribution (AID 451; calls by dose curve; note: potency is the fitted concentration of half-maximal effect); settings: CHO-K1 GR-EFC translocation, beta-gal luminescence, 2 h
# Outline: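 Translocation of GR-ED fusion to nuclear EA restores b-gal, read by luminescence after 1 h room-temperature detection. Engineered CHO-K1 biosensor cells, 1,000/well, exposed 2 h at 37 C to titrations up to 46 uM final.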
# [3] = molecular target: Mitogen-activated protein kinase 10 (Mus musculus) (UniProt Q61831); test: JNK3 AlphaScreen Assay (AID 530; active = well fitted curve in either direction with a large enough effect, not every such curve was filed as active;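 note: kinase came from lysate of stimulated human HepG2 cells; signal reports phosphorylation of biotinylated GST-cJun 1-79 at Ser73 with 10 µM ATP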); settings: JNK3 lysate, c-Jun phosphorylation; series mostly up to 57.1 µM
# Outline: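 Compound titrations were preincubated 15 minutes at room temperature with substrate, antibody and pre-activated JNK3-containing HepG2 lysate. Reactions were started with 10 uM ATP and stopped with EDTA-containing bead buffer for AlphaScreen detection.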
# [4] = molecular target: 3',5'-cyclic-AMP phosphodiesterase 4B (Homo sapiens) (UniProt Q07343); test: qHTS Assay for Inhibitors of PDE-IV (AID 607; active = well fitted activation curve with a large enough effect in the main read-out, with a control signal flat, not every such curve was filed as active); settings: HEK293 ACTOne CNG channel cells, membrane potential fluorescence; series mostly up to 22.9 µM
# 3',5'-cyclic-AMP phosphodiesterase 4B (Homo sapiens), sequence (Q07343 whole entry, looked up): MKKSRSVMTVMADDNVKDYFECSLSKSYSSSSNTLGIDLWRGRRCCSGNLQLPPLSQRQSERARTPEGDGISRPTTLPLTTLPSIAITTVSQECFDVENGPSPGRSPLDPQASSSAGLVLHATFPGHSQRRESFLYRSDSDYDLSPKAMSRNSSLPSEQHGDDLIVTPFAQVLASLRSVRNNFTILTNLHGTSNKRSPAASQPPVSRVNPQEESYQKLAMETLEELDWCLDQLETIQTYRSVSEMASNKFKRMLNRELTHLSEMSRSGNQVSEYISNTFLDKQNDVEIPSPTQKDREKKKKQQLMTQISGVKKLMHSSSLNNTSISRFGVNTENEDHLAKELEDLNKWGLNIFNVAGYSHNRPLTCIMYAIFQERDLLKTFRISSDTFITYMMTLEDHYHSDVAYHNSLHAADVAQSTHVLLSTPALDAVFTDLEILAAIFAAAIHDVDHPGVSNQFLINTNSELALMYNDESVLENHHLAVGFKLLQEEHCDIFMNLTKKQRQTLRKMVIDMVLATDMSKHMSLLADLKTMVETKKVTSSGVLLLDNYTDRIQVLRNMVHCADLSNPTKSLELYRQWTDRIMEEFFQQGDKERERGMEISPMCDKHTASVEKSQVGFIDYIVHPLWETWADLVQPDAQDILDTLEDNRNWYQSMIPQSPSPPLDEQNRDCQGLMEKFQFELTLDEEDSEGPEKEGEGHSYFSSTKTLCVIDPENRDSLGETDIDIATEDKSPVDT
# Outline: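 Live HEK293 cells with a modified cyclic nucleotide-gated (CNG) channel report intracellular cAMP via membrane-potential dye fluorescence (ex 535/em 590 nm). Endogenous PDE-IV was targeted. Compounds were tested at up to 22.9 uM final; RO 20-1724 100 uM served as control.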
# [5] = Cell Viability - N2a (AID 540); settings: N2a mouse neuroblastoma cell viability; series mostly up to 92.2 µM; note: nearly all actives have a fitted effect of over 45% in size
# Outline: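 Mouse neuroblastoma N2a cells, 1500/well, exposed to compounds 40 h at 37 °C in complete medium. Viability measured as cellular ATP by CellTiter-Glo luminescence; AC50 from Hill fits of concentration-response.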
# [6] = Cell Viability - NIH 3T3 (AID 541); settings: NIH 3T3 cell viability, qHTS; series mostly up to 92.2 µM; note: nearly all actives have a fitted effect of over 25% in size; note: potency is the fitted concentration of half-maximal effect
# Outline: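 Mouse NIH 3T3 fibroblasts, 1000 cells/well, rested 5 hr at 37 °C, then exposed to compound for 40 hr at 37 °C in complete medium. Viability read as intracellular ATP by CellTiter-Glo luminescence; AC50 from Hill-equation fits of concentration-response data.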
# [7] = Cell Viability - HUV-EC-C (AID 542); settings: HUV-EC-C endothelial cell viability, qHTS; series mostly up to 92.2 µM; note: nearly all actives have a fitted effect of over 35% in size
# Outline: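 HUV-EC-C human vascular endothelial cells, 1000/well, exposed to compound for 40 hr at 37 °C in complete medium. Intracellular ATP was read by CellTiter-Glo luminescence. AC50 came from Hill-equation fits of concentration-response data.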
# [8] = Cell Viability - H-4-II-E (AID 543); settings: H-4-II-E rat hepatoma viability; series mostly up to 92.2 µM; note: nearly all actives have a fitted effect of over 35% in size
# Outline: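 Rat hepatoma H-4-II-E cells, 1500 per well, treated 40 h at 37 °C in complete medium. Cellular ATP read by CellTiter-Glo luminescence; AC50 from Hill fits of concentration-response.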
# [9] = Cell Viability - SH-SY5Y (AID 544); settings: SH-SY5Y neuroblastoma cell viability; series mostly up to 92.2 µM; note: nearly all actives have a fitted effect of over 55% in size
# Outline: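 SH-SY5Y human neuroblastoma cells (1500/well) incubated 5 h, then compound-treated 40 h at 37 °C in complete medium. Viability read as intracellular ATP by CellTiter-Glo luminescence after 20 min; AC50 from Hill-equation fits of qHTS concentration-response.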
# [10] = Cell Viability - Renal Proximal Tubule (AID 545); settings: renal proximal tubule cells viability, primary cells of rat origin; series mostly up to 91.7 µM; note: nearly all actives have a fitted effect of over 40% in size
# Outline: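 Luminescent ATP signal (CellTiter-Glo) served as the viability read-out after 40 hr compound exposure of freshly isolated rat proximal tubule cells at 37 °C. Concentration-dependent ATP loss was fitted with the Hill equation to give AC50.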
# [11] = Cell Viability - Mesenchymal (AID 546); settings: mesenchymal cells viability, qHTS; series mostly up to 91.7 µM;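 note: cells exposed to compound for 40 hours before reading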
# Outline: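 AC50 values reflect the drop in intracellular ATP in a human kidney mesenchymal line derived from normal glomeruli. Treatment lasts 40 hr at 37 °C in complete medium, and the signal comes from CellTiter-Glo luminescence.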
# [12] = Cellular Toxicity (caspase-3) HepG2 (AID 654); settings: HepG2 caspase-3 activation, luminescence, 0% = DMSO only, 100% = tamoxifen; series mostly up to 92.2 µM;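 note: cells exposed to compound for 16 hours before reading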
# Outline: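 HepG2 cells (1500/well) were treated 16 h at 37 °C in complete medium, then caspase 3/7 activity was read by Caspase-Glo luminescence. Data were normalized to DMSO and 100 uM tamoxifen; AC50 came from Hill-equation fits of qHTS concentration-response.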
# [13] = Cellular Toxicity (caspase-3) Jurkat (AID 655); settings: Jurkat caspase-3 activation, luminescence, DMSO = 0%, tamoxifen = 100%; series mostly up to 92.2 µM;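 note: cells exposed to compound for 16 h at 37 °C before reading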
# Outline: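 5000 Jurkat cells/well; compound 16 hr, 37 °C; Caspase-Glo 3/7 added, 20 min RT; luminescence read. Norm: DMSO = 0%, tamoxifen 100 uM = 100%. AC50, Hill model.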
# [14] = Cellular Toxicity (caspase-3) HUV-EC-C (AID 656); settings: HUV-EC-C cells, caspase-3 activation (apoptosis), vehicle = 0, 100 µM tamoxifen = 100%; series mostly up to 92.2 µM
# Outline: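 qHTS; HUV-EC-C, 1000 cells/well; 5 hr settle, 16 hr cmpd, 37°C; Caspase-Glo 3/7, 20 min RT; luminescence. Norm: DMSO = 0%, tamoxifen 100 uM = 100%. Hill-fit AC50.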
# [15] = Cellular Toxicity (caspase-3) SHSY5Y (AID 657); settings: SH-SY5Y caspase-3 activation, DMSO zero, 10 µM staurosporine = 100%; series mostly up to 91.7 µM
# Outline: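 qHTS, SH-SY5Y, 1500 cells/well, 5 h pre-incubation 37 °C; compound 16 h 37 °C; Caspase-Glo 3/7 1 h RT; luminescence. Norm.: DMSO = 0, 10 uM staurosporine = 100%. Hill fit → AC50.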
# [16] = Cellular Toxicity (caspase-3) BJ (AID 658); settings: BJ fibroblasts, luminescence, normalized: DMSO 0%, staurosporine 100%; series mostly up to 91.7 µM
# Outline: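 Readout: Caspase-Glo 3/7 luminescence increase in BJ cells after 16 hr treatment at 37 °C. Staurosporine and tamoxifen served as positive controls; AC50 values came from Hill modelling of data normalized to DMSO and 10 uM staurosporine.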
# [17] = Cellular Toxicity (caspase-3) MRC-5 (AID 659); settings: MRC-5 cells, luminescence, normalized: DMSO 0%, 10 µM staurosporine 100%; series mostly up to 91.7 µM
# Outline: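 Concentration-dependent caspase 3/7 activation is measured in human normal lung fibroblasts (MRC-5) following 16-hour treatment. AC50 values come from standard Hill-equation modeling of luminescence normalized to DMSO and 10 uM staurosporine.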
# [18] = Cellular Toxicity (caspase-3) Mesangial (AID 660); settings: mesangial cells, normalized: DMSO 0%, 100 µM tamoxifen 100%; series mostly up to 91.7 µM;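 note: cells exposed to compound for 16 h before the caspase read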
# Outline: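 Human renal glomerular mesangial cells, 1000/well, 5 h at 37 C before 16 h compound treatment. Caspase-Glo 3/7 luminescence after 20 min; normalized to DMSO and 100 uM tamoxifen, AC50 from Hill fit.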
# [19] = Cellular Toxicity (caspase-3) SK-N-SH (AID 661); settings: SK-N-SH caspase-3 activation, qHTS, DMSO as zero, staurosporine as full; series mostly up to 91.7 µM
# Outline: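 Human SK-N-SH neuroblastoma cells, 1500/well, were exposed to compounds for 16 hours at 37 °C. Caspase-Glo 3/7 luminescence was normalized to DMSO (basal) and 10 uM staurosporine (100%), and AC50 came from a Hill fit.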
# [20] = Stat Signaling Pathway (AID 446; active = well fitted curve in either direction with a large enough effect, not every such curve was filed as active;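 note: ME-180 cervical cancer cells given 40 pM IL-6 alongside compound; SIE-controlled beta-lactamase reporter measured as 460/530 nm FRET emission ratio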); settings: ME-180 (cervical carcinoma) SIE beta-lactamase reporter, IL-6 stimulated, 5 h; series mostly up to 17.2 µM
# Outline: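 IL-6/STAT signaling read in ME-180 cells via an SIE beta-lactamase reporter. Stimulus was 40 pM IL-6 (its AC50) for 5 hrs, so both activation and inhibition register.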
smiles,measurement,setting,value
CC(=O)O[C@H]1C(=O)[C@@]2(C)[C@H]([C@H](OC(=O)c3ccccc3)[C@]3(O)C[C@H](OC(=O)[C@H](O)[C@@H](NC(=O)c4ccccc4)c4ccccc4)C(C)=C1C3(C)C)[C@]1(OC(C)=O)CO[C@@H]1C[C@@H]2O,Potency,[1],> 46 µM
same,Potency,[2],> 46 µM
same,outcome,[3],inactive
same,outcome,[4],inactive
COc1ccc(C[C@H](N)C(=O)N[C@@H]2[C@H](O)[C@H](n3cnc4c(N(C)C)ncnc43)O[C@@H]2CO)cc1,Potency,[1],> 20.6 µM
same,Potency,[2],> 20.6 µM
same,outcome,[3],inactive
same,outcome,[4],inactive
CC(=O)O[C@@H]1CC(C)=C2[C@H]1[C@H](C)CC[C@H]2/C=C(\C)C(=O)O,outcome,[3],inactive
same,outcome,[5],inactive
same,Potency,[6],inactive
same,outcome,[7],inactive
same,outcome,[8],inactive
same,outcome,[9],inactive
same,outcome,[10],inactive
same,outcome,[11],inactive
same,outcome,[12],inactive
same,outcome,[13],inactive
same,outcome,[14],inactive
same,outcome,[15],inactive
same,outcome,[16],inactive
same,outcome,[17],inactive
same,outcome,[18],inactive
same,outcome,[19],inactive
CC[C@]1(O)CC2CN(CCc3c([nH]c4ccccc34)[C@@](C(=O)OC)(c3cc4c(cc3OC)N(C=O)[C@H]3[C@@](O)(C(=O)OC)[C@H](OC(C)=O)[C@]5(CC)C=CCN6CC[C@]43[C@@H]65)C2)C1 (stereo not given in full),outcome,[20],inactive
same,Potency,[1],> 20.6 µM
Nc1ccccc1N,outcome,[3],inactive
same,outcome,[5],inactive
same,Potency,[6],6.31 µM (active)
same,outcome,[7],inactive
same,outcome,[11],inactive
same,outcome,[12],inactive
same,outcome,[14],inactive
same,outcome,[15],inactive
same,outcome,[16],inactive
same,outcome,[17],inactive
same,outcome,[19],inactive
Cc1ccc(N)cc1O,outcome,[3],inactive
same,outcome,[5],inactive
same,Potency,[6],inactive
same,outcome,[7],inactive
same,outcome,[8],inactive
same,outcome,[9],inactive
same,outcome,[10],inactive
same,outcome,[11],inactive
same,outcome,[12],inactive
same,outcome,[13],inactive
same,outcome,[14],inactive
same,outcome,[15],inactive
same,outcome,[16],inactive
same,outcome,[17],inactive
same,outcome,[18],inactive
same,outcome,[19],inactive
O=C1NC(=O)C(c2cn(-c3ccccc3)nc2-c2ccc(F)cc2)N1 (stereo not given),outcome,[20],inactive
same,Potency,[1],> 20.6 µM
Cc1ccccc1CN1C2=NCCN2C(=O)C2=C1CCN(Cc1ccccc1)C2,outcome,[20],inactive
same,Potency,[1],> 46 µM
same,Potency,[2],> 9.22 µM
same,"activity change, negative = inhibition",[3],-0.448% [at 11.4 µM]
same,outcome,[4],inactive
COc1ccc2c(OC)c3ccoc3nc2c1OC,outcome,[20],inactive
same,Potency,[1],> 20.6 µM and > 46 µM
same,Potency,[2],> 20.6 µM and > 46 µM
same,outcome,[3],inactive
same,outcome,[4],inactive
